ABHD5 PLIN5 PPI = inhibitors of human ABHD5-perilipin-5 interaction. hit rate 0.78% among 360,000. Q00G26+Q8WTS1. inhibition, % at 4 µM. AID 602281. Split G. princeps luciferase complementation, luminescence, 4 h;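 active = inhibition above the mean inhibition across every tested compound plus 3 SD, cut at about 22% in these data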
LANA-H2A inh = blocks KSHV LANA binding to histone H2A/H2B. Q9QR71. cell-free LANA-H2A/H2B peptide, fluorescence polarization. inhibition, % (no concentration beside the values). hit rate 0.6% among 320,000. AID 2629; in the data active = inhibition mostly above about 10%, no sharp cut-off; inactive = mostly below about 6.7%
ALR H2O2 inh = inhibitors of human sulfhydryl oxidase ALR; AID 485317; P55789; hit rate 3.8% among 290,000; purified ALR, DTT oxidation, H2O2 HRP-luminol luminescence; inhibition, % (test concentration not listed);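 active = mean replicate inhibition above about 79%, with every replicate also reaching it, limit read from the data; inconclusive = only one of the two criteria met; inactive = mean below limit and not every replicate reaching it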
Target sequence (P55789 whole entry, looked up): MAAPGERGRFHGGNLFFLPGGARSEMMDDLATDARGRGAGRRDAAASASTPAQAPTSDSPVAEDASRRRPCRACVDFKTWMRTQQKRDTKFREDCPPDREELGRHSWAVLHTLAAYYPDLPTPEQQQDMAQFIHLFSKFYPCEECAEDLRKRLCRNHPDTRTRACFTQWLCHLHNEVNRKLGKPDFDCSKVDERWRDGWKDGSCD
Rtt109 HAT inh = blocks Candida albicans Rtt109/Vps75 acetyltransferase activity; purified Rtt109/Vps75, ThioGlo CoA-SH fluorescence, 4 h; hit rate 0.16% among 330,000; Q5AAJ8; inhibition, % at 34.9 µM; AID 540336;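 active = inhibition of at least 50% in every replicate; inconclusive = best replicate reaches 50% inhibition but some replicates fall short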
rCAG binder = molecules binding r(CAG) RNA repeats; r(CAG) RNA repeat, TO-PRO-1 dye displacement fluorescence; inhibition, % at 3 µM; hit rate 1.3% among 370,000;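 active = inhibition above the plate cutoff, the mean of all test compounds on that plate plus 3 SD, cut at about 35% in these data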;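 also: higher means more dye released from RNA so lower well fluorescence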
PRMT1 inh = inhibitors of human PRMT1 | Q99873 | recombinant PRMT1, activity-based probe fluorescence polarization | inhibition, % at 2.79 µM | hit rate 1.3% among 370,000;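 active = inhibition above about 21% made by adding two undisclosed values, limit read from the data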
Target sequence (Q99873 whole entry, looked up): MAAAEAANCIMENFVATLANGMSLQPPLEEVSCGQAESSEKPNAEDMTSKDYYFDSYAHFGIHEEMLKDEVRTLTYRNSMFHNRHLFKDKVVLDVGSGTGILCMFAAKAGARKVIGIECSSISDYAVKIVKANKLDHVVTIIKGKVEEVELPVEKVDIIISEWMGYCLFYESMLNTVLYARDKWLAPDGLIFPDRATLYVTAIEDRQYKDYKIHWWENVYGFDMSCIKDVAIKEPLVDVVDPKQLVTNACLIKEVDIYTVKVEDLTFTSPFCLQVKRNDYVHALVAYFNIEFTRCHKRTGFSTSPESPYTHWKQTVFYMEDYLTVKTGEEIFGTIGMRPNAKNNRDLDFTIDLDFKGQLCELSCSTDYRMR
Of the large screens only hits and unclear results are named; the others gave an inactive call; ! = not active in a repeat. Most compounds without a hit are left out; they make up all but 5.9% or so of the library.

O=C(C[n+]1ccc(/C=N/O)cc1)NCc1ccccc1	none
CCOc1ccc(NC(=O)CSc2nnc(Cc3csc(C)n3)o2)cc1	none
O=S(=O)(c1ccc(Br)cc1)N1CCN=C1SCc1cccnc1	ALR H2O2 inh inconclusive
CN(C)N1C(=O)/C(=C/c2ccco2)SC1=Nc1ccccc1	none
O=C1ON=C(c2ccc([N+](=O)[O-])cc2)/C1=C/c1ccccc1O	ALR H2O2 inh 98
Cc1ccc2nc(-c3ccc(NC(=O)CSc4nc(N)cc(=O)[nH]4)cc3)sc2c1	none
CC(=O)Nc1ccc(Nc2nc3ccccc3nc2NS(=O)(=O)c2ccccc2)cc1	ALR H2O2 inh 98
CCC(C)Nc1nc2c(c(=O)n(C)c(=O)n2C)n1Cc1cccc(C)c1 (stereo not given)	ALR H2O2 inh 97
COc1ccc(OC)c(S(=O)(=O)Nc2ccccc2O)c1	ALR H2O2 inh 99
Nc1nc(-c2ccc(Oc3ccccc3)cc2)cs1	ALR H2O2 inh 99
N#CC1=C2SCN(c3ccccc3)CN2C(=O)CC1c1cccs1 (stereo not given)	none
Cc1cc(C)n2nc(SCC(=O)Nc3ccc(F)cc3)nc2n1	none
Cc1ccc(CN2CCN(CC(=O)NC(C)CCc3ccccc3)C2=O)cc1 (stereo not given)	none
CCOC(=O)/C(=N/Nc1ccc(Br)cc1)N1CC(C)OC(C)C1 (stereo not given)	none (no result: LANA-H2A inh, ALR H2O2 inh)
COc1ccc(S(=O)(=O)N(C)C[C@H]2Oc3c(NS(=O)(=O)c4ccc(F)cc4)cccc3C(=O)N([C@H](C)CO)C[C@@H]2C)cc1	none (no result: LANA-H2A inh)
C=CCOc1ccc(C(c2c(O)nc(SC)[nH]c2=O)c2c(O)nc(SC)[nH]c2=O)cc1	ALR H2O2 inh 90
CC1=NN(c2ccccc2)C(=O)C1C=Nc1ccc(N(C)C)cc1 (stereo not given)	PRMT1 inh 29 (no result: ALR H2O2 inh)
C/C(CCc1ccc2c(c1)OCO2)=N\NC(=S)NC(C)C	ALR H2O2 inh 85
COc1cc(/C=C(\C#N)c2nc3ccc(C)cc3[nH]2)cc([N+](=O)[O-])c1O	rCAG binder 62.6 (no result: LANA-H2A inh, ALR H2O2 inh, Rtt109 HAT inh)
Cc1cccc(N=C2NC(=O)S/C2=C\c2ccco2)c1	PRMT1 inh 21.5
O=C(CSCc1ccccc1)N1CCN(c2ccccc2)CC1	ALR H2O2 inh 98
CC(=O)N(O)c1ccc(C=Cc2ccccc2)cc1	none (no result: LANA-H2A inh, ALR H2O2 inh, Rtt109 HAT inh)
Cc1ccccc1OCCNc1cc(N2CCN(CCO)CC2)ccc1[N+](=O)[O-]	ABHD5 PLIN5 PPI 22
O=C(O)c1ccc(N=c2oc3cc(O)ccc3cc2C(=O)NCc2ccccc2)cc1	ALR H2O2 inh 90
O=C1NC(=Nc2ccc(O)cc2)S/C1=C/c1ccco1	none
O=C(CSc1ccc(Br)cc1)NC1CCS(=O)(=O)C1 (stereo not given)	none (no result: ALR H2O2 inh)
CCc1ccc2c(c1)[C@H]1OCC[C@H]1[C@@H](c1cccs1)N2	ALR H2O2 inh 97.3
C[C@@H]1COc2cc(Br)ccc2S(=O)(=O)N1Cc1cn(Cc2ccc(C(F)(F)F)cc2)nn1	none (no result: ABHD5 PLIN5 PPI, LANA-H2A inh, ALR H2O2 inh, Rtt109 HAT inh)
CC(Oc1ccc2c3c(c(=O)oc2c1)CCCC3)C(=O)NCCN1CCOCC1 (stereo not given)	LANA-H2A inh 11.4
Fc1cccc(Cc2c(-c3ccccc3)nc3c(Cl)cc(C(F)(F)F)cn23)c1	none (no result: LANA-H2A inh, ALR H2O2 inh, Rtt109 HAT inh)
COC(=O)[C@]12C[C@H](CC(=O)NCc3ccc(OC)c(OC)c3)C(=O)N(Cc3cccc4ccccc34)C1=C[C@H](C(C)C)O[C@@H]2C1CC1	none (no result: ABHD5 PLIN5 PPI, LANA-H2A inh, ALR H2O2 inh, Rtt109 HAT inh)
CC(=O)N1N=C(c2ccco2)CC1c1cccs1 (stereo not given)	none (no result: Rtt109 HAT inh)
O=C(CNC(=O)c1cccc(-n2cccc2)c1)Nc1ccccc1Br	none (no result: LANA-H2A inh, ALR H2O2 inh, Rtt109 HAT inh)
O=C(Cn1c(=O)cnc2ccccc21)Nc1cccc(S(=O)(=O)N2CCOCC2)c1	LANA-H2A inh 26
Oc1ccc2c(c1)C1CCCC1(N1CCOCC1)O2 (stereo not given)	PRMT1 inh 27
C#CCOCCOCCOCCNc1nc(N2CCN(C(=O)CCCCCCCCCCNC(=O)[C@H](CCCCN)n3cc(C[C@@H](C)CC)nn3)CC2)nc(N2CCN(C(=O)CCCCCCCCCCNC(=O)[C@H](CCCN=C(N)N)n3cc(C[C@@H](C)CC)nn3)CC2)n1	ABHD5 PLIN5 PPI 63, Rtt109 HAT inh inconclusive (no result: rCAG binder, PRMT1 inh)
COc1ccc(N(C)S(=O)(=O)c2cccc(C(=O)OCC(=O)N3CC(C)CC(C)C3)c2)cc1 (stereo not given)	none
NC(=O)Cc1nc(-c2ccc(Br)cc2)cs1	none
CCCC(=O)O[C@]1(C(=O)COC(C)=O)CC[C@H]2[C@@H]3C[C@H](F)C4=CC(=O)C=C[C@]4(C)[C@@]3(F)[C@@H](O)C[C@@]21C	LANA-H2A inh 22! (no result: ALR H2O2 inh)
COc1ccc(NS(=O)(=O)c2cccc(C(=O)O)c2)cc1	none
Cc1ccc(S(=O)(=O)N/N=C/c2ccccc2O)cc1[N+](=O)[O-]	ALR H2O2 inh 96
Cc1cc(C)n2nc(CNS(=O)(=O)c3ccc(C(C)(C)C)cc3)nc2n1	none (no result: LANA-H2A inh, ALR H2O2 inh, Rtt109 HAT inh)
Cc1nc(C(=O)N2CCc3c([nH]c4ccccc34)C2c2cc(F)ccc2F)cs1 (stereo not given)	LANA-H2A inh 16
Nc1nc(-c2cccs2)cs1	none (no result: rCAG binder, PRMT1 inh)
O=C(Nc1ccc(N2CCCCC2)cc1)c1ccccc1	none
CCn1c(SCC(=O)Nc2cc(C)on2)nc2sc(C)c(C)c2c1=O	none (no result: ABHD5 PLIN5 PPI, LANA-H2A inh, ALR H2O2 inh, Rtt109 HAT inh)
Cc1onc(-c2ccccc2)c1C(=O)NC(=S)NNC(=O)c1ccncc1	none
COc1ccc(N2CCN(CCCNC(=O)C3(S(=O)(=O)c4ccc(Cl)cc4)CC3)CC2)cc1	ALR H2O2 inh 85 (no result: rCAG binder, PRMT1 inh)
Cc1nc(C)c(-c2csc(N)n2)s1	ALR H2O2 inh 91
Cc1ccccc1CN1CCCCC(NC(=O)c2cccc(C(F)(F)F)c2)C1=O (stereo not given)	none (no result: ABHD5 PLIN5 PPI, LANA-H2A inh, ALR H2O2 inh, Rtt109 HAT inh)
CC(C)CC(=NNC(=O)c1ccncc1)c1cc(Cl)ccc1O	none (no result: LANA-H2A inh, ALR H2O2 inh)
CC1CC(C)CN(C(=O)Cc2c(C(=O)O)[nH]c3ccc(Cl)cc23)C1 (stereo not given)	none
O=C(NNc1ccc([N+](=O)[O-])cc1[N+](=O)[O-])C1C2CCCCC21 (stereo not given)	none
CCc1ccc(CN(Cc2cccnc2)C(=O)/C=C/c2ccc(OC)cc2)cc1	none
CC(OC(=O)c1cccc(-n2cnnn2)c1)C(=O)NCc1ccccc1 (stereo not given)	none
CCOC(=O)C1CCN(S(=O)(=O)c2cccc(-c3cn4cc(Cl)ccc4n3)c2)CC1	ALR H2O2 inh 99
CC1OC2(C)OC(=N)C1(C#N)C(C#N)(C#N)C2c1ccccc1 (stereo not given)	PRMT1 inh 25
O=C(CSc1nc2ccccc2c(=O)n1-c1ccc(F)cc1)Nc1ccc(Cl)c(S(=O)(=O)N2CCOCC2)c1	none
CC(CCc1ccccc1)NC(=O)CN1CCN(c2ccc(O)cc2)CC1 (stereo not given)	ALR H2O2 inh 100, PRMT1 inh 23
Cc1ccc(S(=O)(=O)N/N=C/c2ccc(O)c(O)c2)cc1[N+](=O)[O-]	ALR H2O2 inh 99
